Laboratory results from PubChem BioAssay.

Test system: not listed separately
Assay: binders of probe aFGF10 on microarray, primary screen, stem cell growth factor project, biochemical, small-molecule microarray, fluorescence 635/667 (AID 1071);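 note: score merges 667 nm spot intensity and signal to noise from triplicate slides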
Conditions: higher = more signal

Compound | composite z-score
CCCCC=C[C@@H](NC(=O)c1ccco1)c1ccccc1 | 0.372
C=CCC(OC(C)=O)[C@@H]1[C@@H](N(Cc2cccc3ccccc23)C(=O)c2cccc3ccccc23)c2cc(OCCCO)ccc2N1C(=O)c1ccc2ccccc2n1 (stereo partly drawn) | 0.281
COc1ccc([Si](C)(C)[C@H]2[C@H](CCn3cc(CCO)nn3)O[C@@]3(C(=O)N(Cc4ccc(N5CCOC5=O)cc4)c4ccccc43)[C@@H]2C)cc1 | 0.44
CC(=O)Nc1cc(Br)ccc1C(=O)O | 0.239
CN1CCC(CCCO)=CC1c1ccc(CN2CCCC2)cc1 (stereo not drawn) | 0.789
COCCOC(=O)N1C(=O)[C@@]2(c3ccccc31)[C@H](C(=O)Nc1nc3ccccc3s1)[C@H]1C(=O)O[C@H](c3ccccc3)[C@H](c3ccccc3)N1[C@@H]2c1ccc(OCCO)cc1 | 0.738
COC(=O)c1ccc(C(O)C2C=CC3C(=O)N(C)C(=O)C3N2NC(=O)OC(C)(C)C)o1 (stereo not drawn) | 1.03
O=C1OCCC=C[C@H]2OC34C=CCN(Cc5ccccc5)C(=O)[C@H]3N(CCCCCCO)C(=O)[C@@H]4C12 (stereo partly drawn) | -0.384
CC(C)N1C(=O)c2ccccc2[C@@H](C(=O)NCCCN(C)C)[C@@H]1c1ccc(CO)cc1 | -0.086

Molecular target: Neurogenic locus notch homolog protein 2 (Homo sapiens) (UniProt Q04721)
Sequence (Q04721 whole entry, looked up): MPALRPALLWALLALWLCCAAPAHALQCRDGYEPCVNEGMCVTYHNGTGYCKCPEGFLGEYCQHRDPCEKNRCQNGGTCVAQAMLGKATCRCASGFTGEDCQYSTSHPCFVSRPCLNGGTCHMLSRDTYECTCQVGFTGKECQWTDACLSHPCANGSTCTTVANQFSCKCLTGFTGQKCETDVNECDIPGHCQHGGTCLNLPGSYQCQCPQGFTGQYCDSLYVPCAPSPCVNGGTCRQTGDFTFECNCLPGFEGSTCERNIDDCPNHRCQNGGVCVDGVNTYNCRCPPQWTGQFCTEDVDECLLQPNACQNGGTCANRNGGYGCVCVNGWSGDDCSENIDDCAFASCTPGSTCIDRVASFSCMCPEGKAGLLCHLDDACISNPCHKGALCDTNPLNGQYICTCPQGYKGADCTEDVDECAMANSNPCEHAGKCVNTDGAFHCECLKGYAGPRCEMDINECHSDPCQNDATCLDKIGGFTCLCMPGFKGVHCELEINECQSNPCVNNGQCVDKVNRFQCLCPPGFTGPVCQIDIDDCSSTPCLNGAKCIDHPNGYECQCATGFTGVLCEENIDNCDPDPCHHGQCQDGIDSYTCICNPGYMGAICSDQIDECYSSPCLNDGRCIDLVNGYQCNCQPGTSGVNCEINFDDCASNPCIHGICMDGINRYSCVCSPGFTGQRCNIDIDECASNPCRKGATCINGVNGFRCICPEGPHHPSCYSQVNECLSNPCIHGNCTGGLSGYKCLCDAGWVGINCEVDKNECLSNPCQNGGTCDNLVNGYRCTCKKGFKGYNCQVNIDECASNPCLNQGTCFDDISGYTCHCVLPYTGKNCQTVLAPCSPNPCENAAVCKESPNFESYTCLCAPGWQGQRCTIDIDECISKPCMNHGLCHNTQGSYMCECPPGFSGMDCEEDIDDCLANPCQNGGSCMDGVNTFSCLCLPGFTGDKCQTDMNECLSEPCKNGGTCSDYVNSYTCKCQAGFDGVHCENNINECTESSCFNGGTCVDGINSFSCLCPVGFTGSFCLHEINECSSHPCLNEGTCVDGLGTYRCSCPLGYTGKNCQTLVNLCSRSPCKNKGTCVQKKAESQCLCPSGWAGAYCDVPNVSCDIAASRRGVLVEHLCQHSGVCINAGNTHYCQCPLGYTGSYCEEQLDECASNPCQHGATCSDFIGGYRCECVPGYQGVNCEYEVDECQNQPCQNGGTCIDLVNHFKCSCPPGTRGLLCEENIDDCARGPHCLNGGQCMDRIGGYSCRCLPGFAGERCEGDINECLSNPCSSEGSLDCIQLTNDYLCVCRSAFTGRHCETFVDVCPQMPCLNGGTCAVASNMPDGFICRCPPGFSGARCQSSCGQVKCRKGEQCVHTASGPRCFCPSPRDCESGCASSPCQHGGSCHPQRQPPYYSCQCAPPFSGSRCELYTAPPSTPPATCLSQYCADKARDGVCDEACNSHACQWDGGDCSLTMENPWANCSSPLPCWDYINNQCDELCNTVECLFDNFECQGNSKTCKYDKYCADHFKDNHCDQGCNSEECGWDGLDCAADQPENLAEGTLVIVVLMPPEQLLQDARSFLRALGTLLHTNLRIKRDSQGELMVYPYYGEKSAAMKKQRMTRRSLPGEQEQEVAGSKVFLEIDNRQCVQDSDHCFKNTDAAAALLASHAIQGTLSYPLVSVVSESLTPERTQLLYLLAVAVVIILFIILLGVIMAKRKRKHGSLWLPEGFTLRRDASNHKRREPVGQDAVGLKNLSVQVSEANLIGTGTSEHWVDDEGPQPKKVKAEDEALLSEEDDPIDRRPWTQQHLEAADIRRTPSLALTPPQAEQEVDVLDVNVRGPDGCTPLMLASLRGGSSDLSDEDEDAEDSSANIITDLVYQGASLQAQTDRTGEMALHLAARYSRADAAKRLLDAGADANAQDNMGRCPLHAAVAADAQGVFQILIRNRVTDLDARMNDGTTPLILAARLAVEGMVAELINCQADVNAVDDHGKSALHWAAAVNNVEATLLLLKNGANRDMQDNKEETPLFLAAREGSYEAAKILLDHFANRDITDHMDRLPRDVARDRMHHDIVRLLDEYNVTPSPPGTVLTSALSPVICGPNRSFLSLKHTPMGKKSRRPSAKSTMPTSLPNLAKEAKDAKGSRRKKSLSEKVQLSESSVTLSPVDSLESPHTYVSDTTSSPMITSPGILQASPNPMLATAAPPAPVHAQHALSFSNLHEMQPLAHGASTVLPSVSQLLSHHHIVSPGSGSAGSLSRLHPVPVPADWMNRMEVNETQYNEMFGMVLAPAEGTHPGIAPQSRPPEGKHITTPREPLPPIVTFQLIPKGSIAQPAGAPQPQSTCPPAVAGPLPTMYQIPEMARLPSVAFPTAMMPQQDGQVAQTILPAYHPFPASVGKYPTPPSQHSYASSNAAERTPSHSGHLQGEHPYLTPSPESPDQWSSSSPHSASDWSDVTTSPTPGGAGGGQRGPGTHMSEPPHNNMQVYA
Assay: Notch2 binders on small-molecule microarrays, primary screen, biochemical, small-molecule microarray, 635 nm fluorescence, stem cell growth factors (AID 1073)
Conditions: Notch2 binding, higher = more signal

Compound | composite z-score
Cc1ccc(S[C@]2(C(=O)NCc3ccccc3)CC(=O)N(Cc3ccccc3)[C@@H]2c2ccc(CO)cc2)cc1 | -0.338
C=C(C(=O)CC[C@H](OC(C)=O)c1ccc(OCCO)cc1)C(C)C | 1.49
Cc1ccc(S[C@]2(C(=O)NCC(C)C)CC(=O)N(Cc3ccccc3)[C@@H]2c2ccc(CO)cc2I)cc1 | 0.533
O=C1N(CCS(=O)(=O)c2ccccc2)c2ccccc2C[C@@]12COC(c1ccc(OCCCO)cc1)=N2 | 1.33
CCOC(=O)C[C@H]1[C@H](OC(=O)c2ccc(-c3ccccc3)cc2)[C@@H](NC(=O)Cc2ccc(OC)cc2)c2cc(OCCCO)ccc2N1C(=O)c1ccc2ccccc2n1 | 0.76
C=CCNC(=O)[C@@H]1[C@H]2C(=O)O[C@H](c3ccccc3)[C@H](c3ccccc3)N2[C@H](c2ccc(OCCO)cc2)[C@@]12C(=O)Nc1ccccc12 | 0.117
COCCOC(=O)N1C(=O)[C@@]2(c3cc(C#CCNC(N)=O)ccc31)[C@H](c1ccccc1OCCO)N1[C@H](c3ccccc3)[C@H](c3ccccc3)OC(=O)[C@H]1[C@@H]2C(N)=O | 0.77
COC(=O)[C@@]1(Cc2ccc(F)cc2)[C@H]2c3cc(C(=O)N4CCCC4)n(Cc4cccc5ccccc45)c3C[C@H]2CN1C(=O)c1ccccc1 | 1.57
CC(C)CNC(=O)[C@@]1(c2ccc([N+](=O)[O-])cc2)CC(=O)N(CC23CC4CC(CC(C4)C2)C3)[C@@H]1c1ccc(CO)cc1 | 0.994
CC1=C2[C@@H](CCc3ccccc3)OB(O)C[C@@H]2n2c(=O)n(-c3ccccc3)c(=O)n2C1 | 0.889
CCOC(=O)C[C@H]1[C@H](OC(=O)Cc2ccc3c(c2)OCO3)[C@@H](NC(=O)C2CCCCC2)c2cc(OCCCO)ccc2N1C(=O)Cc1ccc(OC)cc1 | 1.17
O=C(CS)NCCCCCCNC(=O)[C@H]1C[C@H]2C(=O)NCC(=O)N2[C@H]1c1ccc(O)cc1 | -0.355
C[N+](C)(C)CCCCCCNC(=O)[C@H]1C[C@H]2C(=O)N3CCC[C@H]3C(=O)N2[C@H]1c1ccc(O)cc1 | -0.967
C[C@H]1NC(=O)[C@H](Cc2ccccc2)NC(=O)[C@@]23C(=O)N[C@@H](Cc4ccccc4)C2[C@H](C)[C@@]2(C)O[C@H]2C3/C=C/C/C=C\CNC1=O (stereo partly drawn) | -0.221
CS(=O)(=O)CCOC(=O)C1=CC(c2ccc(CO)cc2)=CC(C2CC2)N(Cc2cc3c(cc2Br)OCO3)C=C1C(=O)OCCS(C)(=O)=O (stereo not drawn) | 1.13
[N-]=[N+]=NCc1ccccc1C[C@@]1(C(=O)N2CCOCC2)N=C(c2ccc(OCCCO)cc2)O[C@@H]1c1ccccc1CN=[N+]=[N-] | 1.52
CN1C=C(C(=O)OCCS(C)(=O)=O)C(C(=O)OCCS(C)(=O)=O)=CC(CCCO)=CC1C1CC1 (stereo not drawn) | 0.213
C=CCOC(=O)[C@H]1[C@@H]2C(=O)O[C@@H](c3ccccc3)[C@@H](c3ccccc3)N2[C@@H](c2ccc(OCCOC(=O)[C@@H]3C[C@@H]4C(=O)NCC(=O)N4[C@@H]3c3ccc(O)cc3)cc2)[C@]12C(=O)Nc1ccccc12 | -0.111
O=C1C=CC(=O)[C@@H]2CC(COc3ccccc3)=C3[C@@H](CCc4ccccc4)OB(O)C[C@@H]3[C@H]12 | 0.222
